# Results taken from PubChem BioAssay AID651820 (National Center for Advancing Translational Sciences (NCATS), 2012).
# Hit rate of the full screen: of about 340,000 compounds, about 12,000 (3.5%) were called active. Inconclusive results (about 18%) are left out. Many of the other results were omitted from the sample, so actives are more common in it than they were. A number with no mark means an inactive call. Calls come from the whole dose curve; as a rule, active = well fitted inhibition curve with a large enough effect; inconclusive = small, poorly fitted or top-dose-only effect, or another doubt; inactive = no such curve, though single readings can be large or run the other way.
# Assay: qHTS Assay for Inhibitors of Hepatitis C Virus (HCV)
# Conditions: Huh7.5.1 HCVcc-Cre infection, luciferase reporter, 44 h; series mostly up to 41.8 µM; activity change, negative = inhibition: at the top concentration
# Outline: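 Infectious HCVcc-Cre (~0.5 moi) was added to cells just after compound, with cells seeded 4 h earlier at 1,000 per well. Luciferase activity after 44 h culture reported infection; substrate was incubated 15 min at room temperature before reading.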
# % is set by controls: 0 for no effect and ±100 for the full control effect; potency is the fitted concentration of half-maximal effect.
SMILES,"activity change, negative = inhibition",Potency
CN1CCN(c2ccc([N+](=O)[O-])c(Sc3nc4ccccc4[nH]3)c2)CC1,-7.82%,–
CCC1CCCCN1CCCNC(=O)c1cc2c(Cl)nc3ccccc3c2s1 (stereo not given),–,8.91 µM (active)
COc1ccc(CCNC(=O)COc2cc(C)cc3oc(=O)c(C)c(C)c23)cc1OC,24.8%,–
COc1cccc(CC2(CO)CCCN(Cc3ccc(OC(F)F)cc3)C2)c1 (stereo not given),-16%,–
O=C(O)CN1CCN(C(c2ccccc2)c2ccccc2)CC1,-3.12%,–
COC(=O)Cc1ccc(OC(=O)C2CCN(S(=O)(=O)c3ccc(OC)c(OC)c3)CC2)cc1,-4.2%,–
CCOc1ccc(CC(=O)NCCS(=O)(=O)N2CCN(c3ccccc3)CC2)cc1,-0.883% [at 8.37 µM],–
O=C(Nc1ccon1)c1sc2ccccc2c1Cl,-6.93%,–
CC(=O)Nc1ccc(NC(=O)C2CCCN(S(=O)(=O)c3ccc(Cl)cc3)C2)cc1 (stereo not given),27%,–
CCSc1nc2sc3c(c2c(=O)n1-c1ccc(C)cc1)CCN(C)C3,-7.22%,–
Clc1ccc(C2=CSC3=Nc4cccc5cccc(c45)N23)cc1,–,5.01 µM (active)
CCc1ccc(C(CNc2nc(C(F)(F)F)nc3ccccc23)N(C)C)cc1 (stereo not given),-21.3%,–
Cc1ccc(S(=O)(=O)N(Cc2cc3ccccc3[nH]c2=O)CC2CCCO2)cc1 (stereo not given),-14.3%,–
O=C(CSc1ncn[nH]1)Nc1ccc(Br)cc1Br,-19.4%,–
O=C(CN1CCOCC1)Nc1ccccc1,–,inactive
Cn1cc(/C=C/c2nc3ccccc3c(=O)n2-c2cccc([N+](=O)[O-])c2)c2ccccc21,1.56%,–
CN(C)c1ccc(-n2cccc2/C=C2/SC(=Nc3ccc(F)cc3)NC2=O)cc1,-22%,–
Cc1ccc(S(=O)(=O)N(Cc2cccc([N+](=O)[O-])c2)C(=O)N2CCN(C)CC2)cc1,0.369%,–
CCCCCCSc1ccc(-c2nc3ccc(Cl)cn3c2NCc2ccccc2)cc1,15.9%,–
CC(C)N(Cc1ccccc1)C(=S)Nc1ccc(OC(F)F)cc1,-13.6%,–
CC1CCCCC1NC(=O)c1cc(=O)[nH]c2ccccc12 (stereo not given),1.65%,–
CCN(Cc1cc2cc(C)ccc2[nH]c1=O)S(=O)(=O)c1ccccc1,–,11.2 µM (active)
Cc1cc(NC(=O)c2cnn3cccnc23)n(-c2ccccc2)n1,–,12.6 µM (active)
COc1cccc(N2CC(NC(=O)c3ccc4ccccc4c3)CC2=O)c1 (stereo not given),15.5%,–
O=c1[nH]c(-c2cccs2)nc2ccccc12,-0.761%,–

SMILES,"activity change, negative = inhibition",Potency
CCOc1ccc(NC(=O)NNC(=O)c2ccc(Cl)cc2Cl)cc1,-19.6%,–
CC(=O)N1c2ccc(S(=O)(=O)N3CCC(C(=O)NC4CCCC(C)C4C)CC3)cc2CC1C (stereo not given),7.36%,–
Cn1c(CNC(=O)c2ccco2)nnc1SCC(=O)N1CCN(c2ccccc2)CC1,19.3%,–
CN=C(Nc1cccc(S(=O)(=O)N2CCOCC2)c1)c1ccccc1,-0.947%,–
CNC[C@@H]1Oc2c(NS(C)(=O)=O)cccc2C(=O)N([C@@H](C)CO)C[C@H]1C,12.2%,–
CCOc1ccc(C(O)Cn2c(=N)n(CCN3CCCCC3)c3ccccc32)cc1 (stereo not given),–,10 µM (active)
COCCN(C(=O)C(C)N1C(=O)c2ccccc2C1=O)c1c(N)n(CC(C)C)c(=O)[nH]c1=O (stereo not given),30.2%,–
CCN(CC)S(=O)(=O)c1ccc2nc(COC(=O)c3n[nH]c4ccccc34)[nH]c2c1,–,12.6 µM (active)
Cc1cc2c(cc1C)N(C(=O)CN1C(=O)c3ccccc3C1=O)C(C)(C)c1ssc(=S)c1-2,–,8.91 µM (active)
Cc1ccc(Nc2nnc(SCc3ccccc3)s2)cc1,-17.6%,–
CN(C)c1cc[n+](Cc2ccccc2)cc1,–,0.891 µM (active)
CC(C)CC1(C)NC(=O)N(CC(=O)Nc2ccc3c(c2)OCCO3)C1=O (stereo not given),5.63%,–
O=C(COc1ccc(Br)cc1F)NCC1(N2CCCCC2)CCCCC1,-7.28%,–
c1ccc(-c2nc(NCc3ccco3)c3ccccc3n2)cc1,–,10 µM (active)
CCc1ccc(Nc2n[n+](-c3ccccc3)c(-c3cccc(Cl)c3Cl)s2)cc1,–,10 µM (active)
CC(=O)c1cccc(-c2ccc(CN3C(CC(C)C)C(=O)N(Cc4cn(CC5CCCCC5)nn4)CCS3(=O)=O)cc2)c1 (stereo not given),-21% [at 8.37 µM],–
CCOC(=O)c1ccccc1NC(=O)c1c(N)n(C)c(=O)[nH]c1=O,30.5%,–
Cc1ccc(S(=O)(=O)N2CCOCC2)cc1C(=O)Nc1ccccc1N1CCCC1,16.1%,–
COc1ccc(S(=O)(=O)N(C)C[C@H]2Oc3ccc(NS(=O)(=O)c4cccs4)cc3CC(=O)N([C@H](C)CO)C[C@H]2C)cc1,-16.8%,–
COC(=O)C1=C(c2cc3ccccc3s2)C[C@@H]2CC[C@H]1N2C(=O)NC(C)C,-26.4%,–
CCOc1ccc(NC(=O)CSc2nncn2C)cc1,28.2%,–
CC(C)COc1ccc(C(=O)OCC(=O)NCCC2=CCCCC2)cc1,6.35%,–
COc1cc(CNC2CCCC2)c(Br)cc1OCc1ccccc1,–,5.62 µM (active)
Cc1nc(Nc2ccccc2F)c2nnn(Cc3ccccc3Cl)c2n1,6.92%,–
O=C(O[C@@H]1[C@H](Cc2ccccc2)NS(=O)(=O)[C@H]2C[C@@H]3C=C[C@]12O3)c1ccccc1Br,2.29%,–
